Rows were chosen to be rich in hits. Some 10% of all compounds tested hit in one or more screens of this group.
Six1-Eya2 inh: inhibitors of human Six1/Eya2 interaction. AlphaScreen GST-Six1/His-Eya2 binding, biochemical; active compounds read low. AID 651725. activity change, % (test concentration not listed). Q15475+O00167. hit rate 0.56% among 360,000; in the data active = activity change below about -65%; inconclusive = mostly about -30% to -63%; also: % is scaled to controls: 0 for no effect and ±100 for the full control effect
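Six1/Eya2 binding was read as AlphaScreen signal after compounds were pinned into GST-Six1 plus His-tagged Eya2 (5X stock 250/500 nM) in pH 8.0 Tris/NaCl/TCEP buffer, beads added, then incubated 1 h, 37 C, dark.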
BAZ2B inh: blocks human BAZ2B | Q9UIF8 | AlphaScreen BAZ2B-H3K14Ac peptide displacement | Potency, µM (doses to about 114 µM), for the others: top-dose activity change, negative = inhibition, most hits filed as inhibitors | hit rate 4.4% among 360,000; also: potency is read from the fitted curve at half-maximal effect; % is scaled to controls: 0 for no effect and ±100 for the full control effect; nearly all actives have a fitted effect of over 60% in size
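Multi-concentration screen (max 110 uM) measuring displacement of acetylated histone H3 peptide from BAZ2B by AlphaScreen, using 50 nM protein, 50 nM peptide and 10 ug/mL streptavidin donor plus Ni-chelate acceptor beads.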
G9a inh: inhibitors of human histone lysine methyltransferase G9a; Q96KQ7; G9a H3K9 monomethylation, AlphaScreen, 2 h; Potency, µM (top dose mostly 102 µM), for the others: top-dose activity, negative = inhibition, hits mostly inhibitors; hit rate 8.8% among 350,000; AID 504332; also: potency is read from the fitted curve at half-maximal effect; % is scaled to controls: 0 for no effect and ±100 for the full control effect; nearly all actives have a fitted effect of over 75% in size
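Readings reflect AlphaScreen signal from monomethyl-H3K9 antibody detection. HMT at 20 nM; substrate b-H3K9 500 nM; cofactor SAM 20 uM; 2 h RT reaction; compounds tested as titrations in qHTS with 15 min preincubation.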
CtBP-E1A blk: inhibitors of CtBP/E1A interaction | AlphaScreen GST-E1A/His-CtBP binding, 1536-well; active compounds read low | activity change, % (test concentration not listed) | hit rate 0.49% among 340,000 | AID 651724; in the data active = activity change below about -65%; inconclusive = mostly about -30% to -63%; also: % is scaled to controls: 0 for no effect and ±100 for the full control effect
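In 5 uL wells, 23 nL compound meets equimolar GST-E1A and His-CtBP (5X stock 125 nM each) for 2 h, 37 °C. Beads (5X, 50 ug/mL) then 1 h, 37 °C, dark.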
JMJD2A Tudor: blocks the human JMJD2A Tudor domain; O75164; AlphaScreen JMJD2A-Tudor / H3K4me3 peptide binding; Potency, µM (titrated, usually from 114 µM), without a hit: top-dose activity change, negative = inhibition, hits mostly inhibitors; hit rate 4.4% among 390,000; AID 504339; also: potency is read from the fitted curve at half-maximal effect; % is scaled to controls: 0 for no effect and ±100 for the full control effect; nearly all actives have a fitted effect of over 50% in size
HP1b chromo inh: blocks HP1-beta chromodomain binding to methylated histone tails. P83916. AlphaScreen HP1-beta / biotin-H3K9me3 peptide binding. Potency, µM (top dose mostly 114 µM), inactives show at the top dose activity change, negative = inhibition, usual class: inhibitors. hit rate 0.56% among 390,000. AID 540317; also: potency is read from the fitted curve at half-maximal effect; nearly all actives have a fitted effect of over 70% in size
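HP1-beta protein (50 nM final) preincubated 30 min at room temperature with biotinylated H3(1-18)K9me3 peptide (50 nM) in PBS pH 7.4, 0.01% Tween-20, then compound added for 30 min. AlphaScreen streptavidin donor/nickel chelate acceptor beads (10 ug/mL final), 30 min dark, luminescence read.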
The depositor's hits bear a star; u = inconclusive; x = no result given; ! = not active in a repeat; [ ] = dose if it differs, or a comment. Unless noted, calls follow the shape of the dose curve; as a rule, active = well fitted inhibition curve with a large enough effect; inconclusive = small, poorly fitted or top-dose-only effect; inactive = no such curve, though single readings can be large or run the other way.

SMILES	Six1-Eya2 inh	BAZ2B inh	G9a inh	CtBP-E1A blk	JMJD2A Tudor	HP1b chromo inh
O=C(COc1ccc2c3c(c(=O)oc2c1)CCCC3)N1CCN(c2ccccc2)CC1	3	-32%	39%	x	-5%	41%
COC(=O)c1ccc(C2Nc3c(C)cc(C)cc3C3C=CCC32)cc1 (centres undefined)	x	79µM*	4.5µM*	x	u	2%
CSc1nc2nc3c(cc2c(=O)n1-c1ccccc1C)CCCC3	-5	-16%	7.1µM*	4	1%	34%
CSc1ccccc1NC(=O)C(C)N(C)CC(=O)N1CCN(Cc2ccccc2)CC1 (centres undefined)	-3	x	x	-1	10µM*	u
O=S(=O)(c1ccccc1Br)N1CCN(c2nc(-c3ccccc3)nc3ccccc23)CC1	x	x	x	x	-13%	33%
CN1C(=O)N(C)c2ccc(Br)c3cccc1c23	-5	7%	22%	x	45µM*	29%
Cc1ccccc1N(CC(=O)N1CCCCCC1)S(C)(=O)=O	4	1%	40%	5	-8%	9%
O=C1c2ccccc2C(=O)C1(CO)c1ccccc1	-1	-21%	45µM*	0	-24%	-1%
CCOC(=O)c1cnc2ccc(C)cc2c1Nc1ccc(N2CCOCC2)cc1	u	35µM*	40µM*	u	28µM*	22µM*
CCCCn1c(N)c(N(CC(C)C)C(=O)C2CCN(S(=O)(=O)c3ccc(C)cc3)CC2)c(=O)[nH]c1=O	6	-5%	10%[0.501 µM]	0	-11%	14%
CCn1c(/C=C/c2ccc(O)cc2)nc2ccccc2c1=O	-5	-14%	31%[59 µM]	-16	-9%	33%
COc1cc(C(=O)Nc2ccncc2)cc(OC)c1OC	0	6%	-12%	9	-4%	30%
N#Cc1cccn1-c1nccc(-c2cccs2)n1	6	90%	113%	1	45%	81%
Cn1c2ccccc2c2cc(C(=O)OCC(=O)N3CC(=O)Nc4ccccc43)sc21	17	-4%	50µM*	0	5%	40%
CSc1ccccc1C(=O)NC1CCCN(Cc2ccccc2F)C1 (centres undefined)	15	-4%	10µM*	0	-11%	51%
COc1ccc(NCC(=O)N/N=C/C=C\c2ccccc2)cc1	-13	u	28µM*	-3	u	-11%
COc1ccc(C(=O)Nc2ccccc2C(=O)NC(Cc2c[nH]c3ccccc23)C(=O)O)cc1 (centres undefined)	-4	79µM*	u	x	-14%[11.4 µM]	-19%
O=C(O)[C@@H]1C[C@@H](C(=O)O)N1	x	x	24µM*!	x	x	x
CCOc1ccc(NC(=O)CSc2nnc(NC(=O)C3CC3)s2)cc1	-7	-1%	-2%[59 µM]	-7	8%	19%
CCC(C)n1c(OC)nc2c1c(=O)n(C)c(=O)n2C (centres undefined)	-1	-3%	-15%	2	11µM*	-14%
COc1cccc(C2C(C(=O)c3ccc(C)o3)=C(O)C(=O)N2c2cc(C)on2)c1 (centres undefined)	0	u	45µM*	-2	-12%	12%
CCCCCCOC(=O)CC1CC(C(C)=O)C1(C)C (centres undefined)	0	x	x	8	35%	65%
O=S(=O)(NNc1ccc(F)cc1F)c1cccc(Cl)c1	7	u	1.3µM*	4	10µM*	u
COc1cccc(NC(=O)Cn2c(=O)n(CCCC(=O)NCc3ccc4c(c3)OCO4)c(=O)c3ccccc32)c1	x	3%	6%[59 µM]	x	-13%	3%
NC(=S)c1cnn2c(-c3cccc(C(F)(F)F)c3)ccnc12	1	-3%	2%	-5	-26%	28%
SMILES	Six1-Eya2 inh	BAZ2B inh	G9a inh	CtBP-E1A blk	JMJD2A Tudor	HP1b chromo inh
CS(=O)(=O)N1CCN(c2ccc([N+](=O)[O-])c(NCc3ccccc3)c2)CC1	-21	-35%	-33%[12.7 µM]	-11	-30%	-2%
CCCCn1c(N)c(N(CCC(C)C)C(=O)C2CCCC2)c(=O)[nH]c1=O	4	-3%	20µM*	x	-5%	51%
CCc1nc(SCC(=O)Nc2ccccc2C)n[nH]1	5	-4%	x	3	1%	30%
COc1ccc(-c2csc3ncnc(N4CCN(c5cccc(OC)c5)CC4)c23)cc1	-11	-20%	x	-3	-29%	-2%
Cc1cc(=O)n(CC(=O)Nc2ccc(Cl)c(Cl)c2)c(-n2nc(C)cc2C)n1	x	u	34%[59 µM]	x	u	45%
O=C(c1ccc([N+](=O)[O-])s1)N1CCN(c2cccc(Cl)c2)CC1	-12	25µM*	22µM*	14	45µM*	u
Cc1ccc(/C=N/n2c(COc3ccccc3)n[nH]c2=S)o1	0	-33%	13µM*	x	56µM*	-3%
CCCOc1ccc(CCc2n[nH]c(=S)n2Cc2ccccc2)cc1	-12	1%	u	-3	-34%[57.1 µM]	29%
Cc1ccc(C(Nc2ccccn2)c2ccc3cccnc3c2O)cc1 (centres undefined)	x	28µM*	7.9µM*	x	20µM*	-8%
CCN(CC)S(=O)(=O)c1ccc(C(=O)Nc2nnc(C(C)C)s2)cc1	5	-5%	35µM*	-17	-29%	25%
CC(C)CCNc1nc(Nc2ccccc2)c2cnn(C)c2n1	x	-22%	-2%[59 µM]	x	u	4%
O=C(Nc1ccc(-c2nc3cc(NC(=O)c4ccc(F)cc4)ccc3o2)cc1)c1ccc(F)cc1	x	8%	6%[59 µM]	x	-25%	-11%
CCN(CC(=O)Nc1ccc2c(c1)OCCO2)C(=O)/C=C/c1cccc(C(F)(F)F)c1	-9	x	x	x	-28%	23%
CSc1nc2c(c(=O)[nH]c(=O)n2C)n1Cc1ccccc1Cl	4	-3%	x	-5	-14%	17%
